Test results: ChEMBL document CHEMBL1961873, “Compounds: GSK PKIS; Assays: Nanosyn kinase panel” (2012)

Each molecule was assayed against T1, cAMP-dependent protein kinase catalytic subunit PRKX (Homo sapiens) (UniProt P51817). Settings: at 0.1 µM.
T1 sequence (whole entry): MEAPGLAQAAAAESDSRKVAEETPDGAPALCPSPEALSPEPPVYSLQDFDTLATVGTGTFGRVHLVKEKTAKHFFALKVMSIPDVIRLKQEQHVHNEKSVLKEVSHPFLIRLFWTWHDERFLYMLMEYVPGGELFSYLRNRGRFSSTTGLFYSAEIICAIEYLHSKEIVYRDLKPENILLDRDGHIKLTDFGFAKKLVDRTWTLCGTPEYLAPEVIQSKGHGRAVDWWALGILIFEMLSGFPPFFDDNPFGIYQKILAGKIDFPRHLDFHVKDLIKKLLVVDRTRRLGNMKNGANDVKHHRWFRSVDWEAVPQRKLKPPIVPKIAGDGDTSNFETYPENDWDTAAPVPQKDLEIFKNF
For `c1ccc(COc2ccc(Nc3ncnc4ccc(-c5ccco5)cc34)cc2)cc1`, the inhibition was 2.22%. `COC(=O)Nc1nc2ccc(S(=O)(=O)c3ccc(NC(=O)Nc4cc(C(F)(F)F)ccc4F)cc3)cc2[nH]1` showed an inhibition of 0.54%. `CN(C)CCOc1ccc(-c2nc(-c3ccncc3)c(-c3ccc4c(c3)CC/C4=N\O)[nH]2)cc1` gave an inhibition of 1.16%. `CS(=O)(=O)CCNCc1ccc(-c2ccc3ncnc(Nc4ccc(OCc5ccccc5)c(C(F)(F)F)c4)c3c2)o1` showed an inhibition of 2.36%. Work on `COc1cc2ncn(-c3cc(OCc4ccccc4C(F)(F)F)c(C(=O)N(C)C)s3)c2cc1OC` yielded an inhibition of -0.01%. `CC(C)COC(=O)c1ccc2c(c1)/C(=C/Nc1ccc(S(N)(=O)=O)cc1)C(=O)N2` was tested, and the inhibition was 6.36%. For `CCc1nn2ncccc2c1-c1ccnc(NC2CC2)n1`, the inhibition was 1.66%. `CN1CCC(n2cnc(-c3ccc(F)cc3)c2-c2ccnc(Nc3ccccc3)n2)CC1` was tested, and the inhibition was 1.37%. Work on `FC(F)(F)c1cccc(-c2nn3ncccc3c2-c2ccnc(Nc3ccc4c(c3)OCCO4)n2)c1` yielded an inhibition of 0.27%. In the case of `COc1ccc2[nH]c3c4[nH]c5ccc(OC)cc5c4c4c(c3c2c1)C(=O)NC4=O`, the inhibition is reported as 9.07%. Molecule `CNC(=O)c1cccc(C#Cc2cncnc2Nc2ccc(OCc3cccc(F)c3)c(Cl)c2)c1` has an inhibition of -0.25%. Molecule `COc1cc(N2CCN(C(C)C)CC2)ccc1Nc1nc(Nc2ccc(F)cc2C(N)=O)c2cc[nH]c2n1` has an inhibition of 5.37%. `Fc1ccc(-c2cc(-c3c[nH]nc3-c3ccccn3)ccn2)cc1` gave an inhibition of 1.98%. With `COc1cc2c(cc1Nc1nc(Nc3ccsc3C(N)=O)c3cc[nH]c3n1)N(C(=O)CN(C)C)CCC2(C)C` the inhibition was 2.19%. `Fc1ccc(-c2nn3ccccc3c2-c2ccncc2)cc1` showed an inhibition of 1.41%. With `CCCN(CCS(C)(=O)=O)Cc1ccc(-c2ccc3ncnc(Nc4ccc(OCc5cccc(F)c5)c(Cl)c4)c3c2)o1` the inhibition was 1.89%. With `COc1cc(/C=N/Nc2ncnc3[nH]ncc23)ccc1O` the inhibition was 1.69%. `c1cc(-c2cnn3nc(N4CCOCC4)ccc23)nc(NC2CC2)n1` gave an inhibition of 1.09%. In the case of `CN1CCC(n2cnc(-c3ccc(F)cc3)c2-c2ccnc(N)n2)CC1`, the inhibition is reported as 0.51%. In the case of `Fc1ccc(-c2nn3ncccc3c2-c2ccnc(Nc3ccc4c(c3)OCCO4)n2)cc1`, the inhibition is reported as 0.43%. `COc1ccc(-c2oc3ncnc(N)c3c2-c2ccc(NC(=O)Nc3cc(C(F)(F)F)ccc3F)cc2)cc1` was tested, and the inhibition was 4.23%. Work on `CCN(CC)S(=O)(=O)c1ccc(OC)c(Nc2ncc(-c3ccccc3)o2)c1` yielded an inhibition of 0.38%. `Cc1ccc(O)cc1Nc1ccnc2cc(-c3ccccn3)ccc12` was tested, and the inhibition was 1.87%. With `COc1ccc(-c2nn3ncccc3c2-c2ccnc(Nc3ccc4c(c3)OCCO4)n2)cc1` the inhibition was 0.59%. `COc1cccc(-n2ncc3c(N/N=C/c4ccc(F)cc4)ncnc32)c1` showed an inhibition of 2.4%. With `CC1=C(C(=O)Nc2cc(Cl)c3[nH]ncc3c2)C(c2ccc(C(F)(F)F)cc2)CC(=O)N1` (stereo not drawn) the inhibition was 44.8%. For `COc1cccc(-c2c[nH]c3c(N/N=C/c4ccncc4)ncnc23)c1`, the inhibition was 1.13%. For `CC(C)(CO)CNC(=O)c1ccc2c(c1)/C(=N/Nc1ccc(S(N)(=O)=O)cc1)C(=O)N2`, the inhibition was 0.91%. For `NS(=O)(=O)c1ccc(N/N=C2\C(=O)Nc3ccc4ncccc4c32)cc1`, the inhibition was -0.15%. For `CCn1c(-c2nonc2N)nc2cnc(Oc3cccc(NC(=O)c4ccc(N(C)C)cc4)c3)cc21`, the inhibition was 12.9%. Work on `c1ccc(-c2nc3n(c2-c2ccc4c(c2)OCO4)CCC3)nc1` yielded an inhibition of 0.87%. `NC(=O)c1sc(-n2cnc3ccc(C(F)(F)F)cc32)cc1OCc1ccccc1Br` was tested, and the inhibition was 3.81%. Molecule `COc1ccc(-c2cc3c(N)ncnc3o2)cc1` has an inhibition of 0.58%. `N#Cc1c(NC(=O)c2ccc(F)cc2)sc2c1CCCC2` gave an inhibition of 0.52%.

What follows are molecules tested against T1, cAMP-dependent protein kinase catalytic subunit PRKX (Homo sapiens). Settings: at 1 µM.
With `c1ccc(COc2ccc(Nc3ncnc4ccc(-c5ccco5)cc34)cc2)cc1` the inhibition was 0.89%. In the case of `COC(=O)Nc1nc2ccc(S(=O)(=O)c3ccc(NC(=O)Nc4cc(C(F)(F)F)ccc4F)cc3)cc2[nH]1`, the inhibition is reported as -0.36%. For `CN(C)CCOc1ccc(-c2nc(-c3ccncc3)c(-c3ccc4c(c3)CC/C4=N\O)[nH]2)cc1`, the inhibition was 1.33%. `CS(=O)(=O)CCNCc1ccc(-c2ccc3ncnc(Nc4ccc(OCc5ccccc5)c(C(F)(F)F)c4)c3c2)o1` gave an inhibition of 2.08%. For `COc1cc2ncn(-c3cc(OCc4ccccc4C(F)(F)F)c(C(=O)N(C)C)s3)c2cc1OC`, the inhibition was -0.4%. In the case of `CC(C)COC(=O)c1ccc2c(c1)/C(=C/Nc1ccc(S(N)(=O)=O)cc1)C(=O)N2`, the inhibition is reported as 13.5%. `CCc1nn2ncccc2c1-c1ccnc(NC2CC2)n1` was tested, and the inhibition was 0.72%. With `CN1CCC(n2cnc(-c3ccc(F)cc3)c2-c2ccnc(Nc3ccccc3)n2)CC1` the inhibition was 1.71%. In the case of `FC(F)(F)c1cccc(-c2nn3ncccc3c2-c2ccnc(Nc3ccc4c(c3)OCCO4)n2)c1`, the inhibition is reported as -1.55%. In the case of `COc1ccc2[nH]c3c4[nH]c5ccc(OC)cc5c4c4c(c3c2c1)C(=O)NC4=O`, the inhibition is reported as 46%. For `CNC(=O)c1cccc(C#Cc2cncnc2Nc2ccc(OCc3cccc(F)c3)c(Cl)c2)c1`, the inhibition was 0.9%. With `COc1cc(N2CCN(C(C)C)CC2)ccc1Nc1nc(Nc2ccc(F)cc2C(N)=O)c2cc[nH]c2n1` the inhibition was 5.35%. Molecule `Fc1ccc(-c2cc(-c3c[nH]nc3-c3ccccn3)ccn2)cc1` has an inhibition of 5.03%. `COc1cc2c(cc1Nc1nc(Nc3ccsc3C(N)=O)c3cc[nH]c3n1)N(C(=O)CN(C)C)CCC2(C)C` showed an inhibition of 6.05%. Molecule `Fc1ccc(-c2nn3ccccc3c2-c2ccncc2)cc1` has an inhibition of 3.65%. For `CCCN(CCS(C)(=O)=O)Cc1ccc(-c2ccc3ncnc(Nc4ccc(OCc5cccc(F)c5)c(Cl)c4)c3c2)o1`, the inhibition was 1.27%. `COc1cc(/C=N/Nc2ncnc3[nH]ncc23)ccc1O` showed an inhibition of 3.71%. In the case of `c1cc(-c2cnn3nc(N4CCOCC4)ccc23)nc(NC2CC2)n1`, the inhibition is reported as -0.73%. In the case of `CN1CCC(n2cnc(-c3ccc(F)cc3)c2-c2ccnc(N)n2)CC1`, the inhibition is reported as 1.95%. `Fc1ccc(-c2nn3ncccc3c2-c2ccnc(Nc3ccc4c(c3)OCCO4)n2)cc1` was tested, and the inhibition was 0.09%. `COc1ccc(-c2oc3ncnc(N)c3c2-c2ccc(NC(=O)Nc3cc(C(F)(F)F)ccc3F)cc2)cc1` was tested, and the inhibition was 3.47%. For `CCN(CC)S(=O)(=O)c1ccc(OC)c(Nc2ncc(-c3ccccc3)o2)c1`, the inhibition was 0.62%. With `Cc1ccc(O)cc1Nc1ccnc2cc(-c3ccccn3)ccc12` the inhibition was -2.49%. `COc1ccc(-c2nn3ncccc3c2-c2ccnc(Nc3ccc4c(c3)OCCO4)n2)cc1` was tested, and the inhibition was -0.08%. `COc1cccc(-n2ncc3c(N/N=C/c4ccc(F)cc4)ncnc32)c1` gave an inhibition of 4.79%. With `CC1=C(C(=O)Nc2cc(Cl)c3[nH]ncc3c2)C(c2ccc(C(F)(F)F)cc2)CC(=O)N1` (stereo not drawn) the inhibition was 79.7%. `COc1cccc(-c2c[nH]c3c(N/N=C/c4ccncc4)ncnc23)c1` was tested, and the inhibition was -0.16%. With `CC(C)(CO)CNC(=O)c1ccc2c(c1)/C(=N/Nc1ccc(S(N)(=O)=O)cc1)C(=O)N2` the inhibition was 3.07%. Work on `NS(=O)(=O)c1ccc(N/N=C2\C(=O)Nc3ccc4ncccc4c32)cc1` yielded an inhibition of 2.43%. `CCn1c(-c2nonc2N)nc2cnc(Oc3cccc(NC(=O)c4ccc(N(C)C)cc4)c3)cc21` was tested, and the inhibition was 55.8%. For `c1ccc(-c2nc3n(c2-c2ccc4c(c2)OCO4)CCC3)nc1`, the inhibition was 3.61%. `NC(=O)c1sc(-n2cnc3ccc(C(F)(F)F)cc32)cc1OCc1ccccc1Br` showed an inhibition of 8.33%. Molecule `COc1ccc(-c2cc3c(N)ncnc3o2)cc1` has an inhibition of 0.29%. `N#Cc1c(NC(=O)c2ccc(F)cc2)sc2c1CCCC2` gave an inhibition of 1.79%.
